An excerpt weighted towards active compounds, which were near 11% of everything screened.
Pf growth 48h = inhibits P. falciparum growth in the first generation, 48 h; P. falciparum luciferase growth in erythrocytes, 48 h; actives 5.9% (n = 310,000); AID 504832; Potency, µM (series often up to 28.7 µM), without a hit: at the highest dose activity change, negative = inhibition, hits mostly inhibitors
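Parasite viability was followed by luminescence of a genomically integrated firefly luciferase. Cultures held 0.1% parasitemia at 2% hematocrit (final), incubated under 5% CO2 at 37 C.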
AMA1 RON2 block = AMA1-RON2 (P. falciparum) interaction inhibition; AlphaScreen AMA1-biotinylated RON2 peptide binding; Potency, µM (titrated, usually from 58.2 µM), inactives show top-dose activity change, negative = inhibition, usual class: inhibitors; actives 0.2% (n = 360,000); AID 720542;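 further: 0% = vehicle wells and -100% = peptide control; nearly all actives have a fitted effect of over 45% in size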
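AMA1 (3D7) with his tag at 25 nM final met compounds first, then biotinylated RON2 peptide at 25 nM; detection used donor plus acceptor beads, 10 µg/mL apiece, read by AlphaScreen after 30 min at room temperature.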
Pf growth 96h = P. falciparum growth inhibition at 96 hours; actives 6.9% (n = 320,000); AID 504834; P. falciparum luciferase reporter growth, 96 h; Potency, µM (series often up to 28.7 µM), for inactives: at the highest dose activity change, negative = inhibition, actives largely listed as inhibitors
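Compounds incubated with erythrocytes infected by luciferase-expressing P. falciparum (2% hematocrit, 0.05% parasitemia final) for 96 hours, 37 C in 5% CO2. Growth inhibition scored as decreased luciferase luminescence.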
HCV inhibitor = HCV inhibition; Potency, µM (highest dose often 41.8 µM), for inactives: at the top dose activity change, negative = inhibition, hits mostly inhibitors; actives 3.4% (n = 340,000); Huh7.5.1 HCVcc-Cre infection, luciferase reporter, 44 h
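Whole-lifecycle infectious HCVcc-Cre system; cells 1,000/well, compound then virus (~0.5 moi) added 4 h after plating, 44 h culture. Luciferase read 15 sec following 15 min substrate incubation, room temp.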
The depositor's hits bear a star; ? = inconclusive; / = no result shown; [ ] = another dose, or the depositor's remark. The call rests on the fitted dose curve; in most records, active means well fitted curve in the direction sought with a large enough effect; inconclusive means small, poorly fitted or top-dose-only effect, or another doubt; inactive means no such curve, though single readings can be large; an effect the other way counts as inactive or inconclusive. Unless noted, on the % scale 0 is the no-effect control and ±100 the full control effect; potency means the concentration at half of the fitted maximal effect.

SMILES | Pf growth 48h | AMA1 RON2 block | Pf growth 96h | HCV inhibitor
CN1CCc2c(sc3nc(NN)n(Cc4ccccc4)c(=O)c23)C1 | 3.7µM* | 37.7% | 2.08µM* | ?
COc1ccc(/C=C/c2ccccc2)cc1[C@H]1[C@H]2C=CC[C@@H](C)[C@@H]2C(=O)N1Cc1ccccc1 | ? | 39.8% | ? | -21.1%
Cc1ccnc(NC(=O)Nc2cccc(F)c2)c1 | 222.5% | 10.8% | 7.38µM* | -9.2%
COc1ccc(NC(=O)Cn2nnc(C(=O)NCc3ccc4c(c3)OCO4)c2N)cc1 | 34.9% | -4.0% | -1.5% | 2.0%
O=[N+]([O-])c1ccccc1-c1nc(-c2ccc(Br)o2)no1 | 122.0% | 25.1µM* | ? | ?
COc1cc(CN(C)C(C)C(=O)Nc2ccc([N+](=O)[O-])cc2Cl)ccc1OC(F)F (stereo not drawn) | 13.1µM* | 1.7% | ? | ?
CCn1cc(C(=O)Nc2ccc(NC(=O)c3ccco3)cc2)c(=O)c2ccc(C)nc21 | 22.2% | 6.7% | 6.57µM* | ?
Cc1ccc(NC(=O)c2cc(-c3ccc(C)c(C)c3O)n[nH]2)cc1C | ? | 60.5% | ? | ?
CCC(C)C(=O)Nc1ccc([N+](=O)[O-])cc1OC (stereo not drawn) | 4.1% | -3.2% | 38.6% | -24.4%
CN(C)CCOC1c2ccccc2CSc2ccccc21 (stereo not drawn) | / | -18.3% | / | -9.2%
Cc1cc(Oc2cc(N)cc([N+](=O)[O-])c2)ccc1Cl | 14.0% | -3.5% | 8.28µM* | -4.0%
COc1ccc(N2C(=O)c3ccccc3NC23C(=O)N(C)c2ccccc23)cc1 (stereo not drawn) | 4.7% | -8.0% | / | -0.3%
O=C(Nc1c2c(nn1-c1ccc(F)cc1)CSC2)c1ccc(S(=O)(=O)N2CCOCC2)cc1 | ? | 3.0% | 7.2% | 0.6%
COc1ccc(-c2nc3ccc(N4CCCC4)cc3c(=O)[nH]2)cc1OC | -2.7% | 8.4% | 4.9% | 10µM*
COc1ccc(CCNC(=O)CCS(=O)(=O)c2ccc3c(c2)oc(=O)n3C)cc1OC | ? | 12.7% | 4.15µM* | 1.9%
CCCCN(C=O)c1c(CC)nc2ccc(C(=O)NCc3cccs3)cn12 | / | 0.0% | / | /
O=c1c2ccccc2sn1-c1ccc(Cl)cc1 | / | 9.7% | / | /
CCCC(=O)NC(c1cccs1)c1cc(Cl)c2cccnc2c1O (stereo not drawn) | 3.7µM* | 89.7% | ? | 3.16µM*
CC(C)c1ccc(NC(=O)COc2ccc(F)cc2C(=O)c2cnn(-c3ccccc3)c2)cc1 | -66.8% | -16.7%[2.32 µM] | ? | ?
CC1CCN(S(=O)(=O)c2ccc(C(=O)Nc3ccccn3)cc2)CC1 | ? | 2.9% | ? | ?
COCc1ccc(C(=O)N2CCCC(N3CCN(c4ccc(F)cc4)CC3)C2)o1 (stereo not drawn) | ? | -15.6% | 28.1% | -21.5%
O=C(NCCN1CCCC1)c1cc(-c2ccncc2)nc2ccc(S(=O)(=O)N3CCOCC3)cc12 | 11.7µM* | 4.9% | ? | -27.6%
Cc1nn(-c2ccccc2)c(C)c1C(=O)OC(C)C(=O)NC1CCCCC1 (stereo not drawn) | / | 0.2% | / | 12.6µM*
COc1ccc(/C=C/c2ccccc2)cc1[C@H]1[C@@H]2C=CCC[C@@]2(C)C(=O)N1Cc1ccccc1 | 10.4µM* | -2.2% | ? | -14.7%
CC(NC(=O)Cc1ccc(S(=O)(=O)N2CCCCC2)cc1)c1ccccc1 (stereo not drawn) | 11.7µM* | -3.5% | 8.28µM* | -1.8%
SMILES | Pf growth 48h | AMA1 RON2 block | Pf growth 96h | HCV inhibitor
Cn1ncc2c(Nc3ccc(Br)cc3)nc(Nc3ccc(Br)cc3)nc21 | 2.08µM* | 6.6% | 9.28µM* | ?
CN1CCCN(C(=O)CC(c2ccccc2)c2ccccc2)CC1 | -4.7% | 4.5% | 30.7% | 1.6%
O=C(C[n+]1cccc(C(=O)Nc2ccccc2)c1)c1ccc([N+](=O)[O-])cc1 | -77.3% | -6.8% | -2.0% | 11.2µM*
CCN(CC)c1ccc(-c2nnc(SCC(=O)N(CCOC)c3c(N)n(CC(C)C)c(=O)[nH]c3=O)o2)cc1 | 1.65µM* | -7.4% | ? | -18.4%
CC(Sc1nnc(CC(=O)Nc2ccccc2F)n1C)C(=O)Nc1nccs1 (stereo not drawn) | -2.0% | -11.2% | 25.2% | 5.9%
C=C(C)C1CC=C(C)/C(=N\NC(=O)CCc2ccccc2)C1 (stereo not drawn) | ? | -25.5% | -33.9% | -0.1%
COc1cc(OC)cc(-c2noc([C@@H]3O[C@H](CO)[C@@H](O)[C@H]3O)n2)c1 | / | -0.9% | / | /
CCN(C(=O)Cn1c(=O)oc2cc(S(=O)(=O)N3CCCC3)ccc21)c1ccc(OC)cc1 | ? | 3.8% | 0.3% | -7.7%
CCc1ccc(NC(=O)CSc2nc(-c3ccc(C)cc3)nc3c2Cc2c(CO)cnc(C)c2O3)cc1 | 2.6% | / | -5.7% | /
Oc1ccc(CN2CCCCC2)c2cccnc12 | ? | -94.8% | -0.9% | 6.31µM*
CC1C/C(=C/c2cccn2C)C(=O)/C(=C/c2cccn2C)C1 (stereo not drawn) | / | ? | ? | 6.31µM*
CCOc1ccc2[nH]c3c(NCCC(C)C)ncnc3c2c1 | ? | 2.5% | ? | -26.3%
CC(=O)Nc1ccc(NC(=O)c2cc(-c3ccc(C)c(C)c3O)n[nH]2)cc1 | 11.7µM* | 131.2% | 2.33µM* | -22.1%
COC(=O)CC(NS(=O)(=O)c1cccs1)c1ccccc1Cl (stereo not drawn) | 8.2% | 5.1% | -2.1% | -1.3%

Screens (PubChem BioAssay)
